Screens: PubChem, National Center for Advancing Translational Sciences (NCATS)
VACV mCherry inh – qHTS for Stage-Specific Inhibitors of Vaccinia Orthopoxvirus: mCherry Reporter Primary qHTS. Vaccinia virus mCherry reporter infection, fluorescence. Potency, µM (doses to about 36.5 µM), actives largely listed as inhibitors. actives 0.63% (n = 310,000). AID 720579, 2013; calls by dose curve; tested in A549 cells; also: nearly all actives have a fitted effect of over 35% in size
Vaccinia Venus – qHTS for Stage-Specific Inhibitors of Vaccinia Orthopoxvirus: Venus Reporter Primary qHTS; Potency, µM (doses to about 36.5 µM), actives largely listed as inhibitors; actives 0.46% (n = 330,000); Vaccinia virus Venus reporter expression, fluorescence; calls by dose curve; tested in A549 cells; also: nearly all actives have a fitted effect of over 30% in size
HCMV antiviral – qHTS Assay for inhibitors of the human cytomegalovirus (HCMV); activity change, negative = inhibition, % at 57.5 µM; actives 4.5% (n = 410,000); HFF cells, HCMV-luciferase reporter, 72 h; active compounds read low; in the data active = activity change below about -60%; inconclusive = no clear call, values can overlap the other calls; inactive = above about -39%
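HFF cells seeded 16 h at 37C, treated with compounds, infected with luciferase-reporter HCMV at MOI 1 PFU/cell; luciferase read at 72 h post infection, normalized to buffer-only and Salinomycin controls.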
FMDV inh – High Throughput Screening for Foot and Mouth Disease Virus Antivirals; FMDV antiviral cell-based qHTS; Potency, µM (doses to about 57.9 µM), most hits filed as inhibitors; actives 1.2% (n = 410,000); calls by dose curve; tested in HEK293T cells; also: read-out not given here; nearly all actives have a fitted effect of over 45% in size
LASV entry inh – qHTS for Inhibitors of binding or entry into cells for Lassa Virus | actives 1.2% (n = 300,000) | Potency, µM (top dose mostly 37.9 µM), most hits filed as inhibitors | Lassa virus pseudotype entry inhibition, cell reporter; calls by dose curve; tested in HEK293 cells; also: nearly all actives have a fitted effect of over 50% in size
Marburg entry inh – qHTS for inhibitors of binding or entry into cells for Marburg Virus; Potency, µM (titrated, usually from 37.8 µM), usual class: inhibitors; actives 1.8% (n = 300,000); Marburg virus pseudotyped entry inhibition, cell reporter; calls by dose curve; tested in HEK293 cells
Numbers stand for hits; 0 = inactive; ? = inconclusive; - = not tested or not shown; + = active, no number; ! = not active in a repeat; [ ] = dose if it differs, or a comment. Hits are enriched below; roughly 6.5% of the tested compounds scored in any of these assays.

SMILES	VACV mCherry inh	Vaccinia Venus	HCMV antiviral	FMDV inh	LASV entry inh	Marburg entry inh
COc1ccccc1NS(=O)(=O)c1cccc(NC(=O)Nc2cccc(Cl)c2)c1	?	?	-95	?	13µM	?
Cc1c(C(=O)N2CC3CCC2C3)sc2ncnc(NCCc3c[nH]c4ccccc34)c12 (centres undefined)	?	0	-	?	-	-
CC(=O)OC(C)(C)/C=C/C(=O)[C@](C)(O)C1[C@H](O)C[C@@]2(C)C3CC=C4C(C[C@H](O)C(=O)C4(C)C)[C@]3(C)C(=O)C[C@]12C (some centres undefined)	0.5µM	2.5µM	-	28µM	-	-
CCOc1ccccc1NC(=O)Cn1nnc(C(=O)NCc2ccco2)c1N	?	?	-90	0	0	?
CSc1nc2nccc(-c3ccc(Cl)cc3)n2n1	-	0	0	0	0	0
O=C(CN1C(=O)C2CC=CCC2C1=O)Nc1nc(-c2ccc(F)cc2)cs1 (centres undefined)	-	-	0	0	-	-
Cc1nc2cc(NS(=O)(=O)c3c(C)c(C)cc(C)c3C)ccc2s1	?	?	-82	0	0	0
c1ccc(COc2ncnc3c2ncn3CCCN2CCN(Cc3cccc4ccccc34)CC2)cc1	10µM	11µM	0	28µM	-	-
O=C(NNC(=O)c1ccccc1OCc1ccccc1)c1ccccc1F	0	0	0	0	0	0
CC1CN(C(=O)/C=C/c2ccc([N+](=O)[O-])s2)CC(C)O1 (centres undefined)	?	?	-67.6	0	?	11.2µM
C=CCSc1ncc(CO)n1Cc1ccccc1	0	0	?	0	0	0
CCOc1cc(/C=N/NS(=O)(=O)c2ccccc2)ccc1OS(=O)(=O)c1ccc(C)cc1	-	0	0	0	0	?
O=C(CCCOc1ccc(Cl)cc1Cl)Nc1ccncc1	0	0	-60.7	-	0	0
O=C(c1cc(-c2ccc(Br)cc2)n[nH]1)N1CCN(S(=O)(=O)c2ccc(Cl)s2)CC1	?	0	?	0	0	-
Cc1cccc(N2CCN(C(=O)c3ccc(NS(=O)(=O)c4ccc5[nH]c(=O)[nH]c5c4)cc3)CC2)c1C	0	0	-67	0	0	0
O=C(c1ccccc1)c1ccc2nc(N3CCN(c4ccc(F)cc4)CC3)c3nncn3c2c1	?	?	-66.7	0	?	0
CNc1nc(N)c([N+](=O)[O-])c(NCc2ccccc2)n1	0	0	0	0	0	0
COc1ccc(CCC(=O)Nc2c(-c3ccc(N(C)C)cc3)[nH][nH]c2=O)cc1	0	0	-68.0	0	-	-
CCN(CC)CCCN=Cc1c(O)n(Cc2ccccc2)c(=O)c2ccccc12	-	?	0	0	?	?
Cc1ccc(NC(=O)CN2C(=O)S/C(=C\c3cc(C)n(C)c3C)C2=O)cc1	0	0	0	-	0	0
CCOc1ccc(CCNC(=O)c2cc3sc(CC)cc3n2C)cc1OCC	0[7.34 µM]	0[7.34 µM]	0	0	-	0
COCCCNC(=S)N1CCC(C(=O)c2ccc3c(c2)OCCO3)CC1	0	0	0	0	0	0
Cc1ccc(-n2nnnc2CNC(=O)c2ccc(F)cc2)cc1C	0	0	0	0	0	-
CCCCCOCC1CC(C/C(C)=N/NC(N)=S)C(=O)O1 (centres undefined)	22µM	?	0	0	?	?
CCCc1cnc2c(c1SCC(=O)N1CCC(C)CC1)c(=O)n(C)c(=O)n2C	0	0	0	0	0	-
SMILES	VACV mCherry inh	Vaccinia Venus	HCMV antiviral	FMDV inh	LASV entry inh	Marburg entry inh
O=C(Nc1ccc(F)cc1F)c1ccc2c(c1)OCCO2	0	0	0	0	?	2.8µM
O=C(CSc1ccccn1)N1CCN(c2ccccc2)CC1	-	-	0	0	0	0
O=C(Cc1ccc(S(=O)(=O)N2CCOCC2)s1)Nc1cc(C(F)(F)F)cc(C(F)(F)F)c1	-	-	-80	0	-	-
O=C(Cn1c(=O)c2cccn2c2ccc(F)cc21)Nc1cccc(F)c1	0	0	0	0	0	-
O=c1[nH]cnc2c1c(-c1ccccc1)cn2-c1cccc(Cl)c1	-	-	0	0	-	-
Cc1cc(C)nc(Nc2nc(C(N)Cc3ccccc3)cs2)n1 (centres undefined)	0	?	-73	0	-	-
COC(=O)[C@H](CC(C)C)NS(=O)(=O)N(Cc1ccccc1)[C@@H](CC(C)C)C(=O)OC	?	0	0	0	-	-
c1cc2c(cc1-c1[nH]ncc1CN1CC3C[C@@H]4CC1C[C@H](C3)C4)OCO2	0	0	-69.4	0	0	0
COc1ccc(Oc2c(Cl)cnn(-c3ccc(C)cc3)c2=O)cc1	-	0	0	0	?	10µM
Ic1ccc(N2CCN(Cc3c[nH]c4ncccc34)CC2)cc1	0	?	?	0	?	11.2µM
CCOc1cc(/C=N/NC(N)=O)cc(Br)c1OCc1ccccc1F	0	0	0	?	0	0
Cc1ccc(C)c(NC(=O)CSc2nnc(CCCCCNC(=O)OC(C)(C)C)o2)c1	-	-	0	15.8µM	0	0
COc1ccc(CCNC(=O)CCc2c(C)c3cc4c(C)c(C)oc4cc3oc2=O)cc1	0	?	0	0	0	?
CC(C)CCNC(=O)c1cccc(Nc2nc3ccccc3n3nnnc23)c1	?	?	-81	0	0	0
COc1ccc(-c2cc(-c3ccccc3)c(C#N)c(SCC(=O)O)n2)cc1	0	0	?	0	0	0
Cc1cc(=O)[nH]c(SCC(=O)Nc2ccc(S(N)(=O)=O)cc2)n1	0	0	-61.4	0	0	0
O=C(NC(NC(=S)Nc1ccccc1)C(Cl)(Cl)Cl)c1cccc(Cl)c1 (centres undefined)	?	?	-78	-	?	?
OCc1cc(C(O)CNCCCCCCOCCCCc2ccccc2)ccc1O (centres undefined)	?	0	-60	0	?	11µM!
Cc1ccc2nc(-c3ccc(N=Nc4cc(S(=O)(=O)O)c5ccccc5c4O)cc3)sc2c1S(=O)(=O)O	0	0	-	-	-	-
CCc1ccc2c(c1)NC(=O)C2(C)Cc1cccc(F)c1 (centres undefined)	0	0	?	0	-	-
CN1CCN(CCCNC(=O)c2ccc(/C=C3\Sc4ccccc4N(Cc4ccccc4F)C3=O)cc2)CC1	-	-	-63.4	0	-	-
Cc1ccc(O)cc1	0	0	-	0	-	-
CC1(C)Oc2ccc3ccc(=O)oc3c2-c2cn[nH]c21	-	?	-81	0	?	0
CCS(=O)(=O)NCCCCc1ccccc1	0	0	0	0	0	0
Cc1c(CCNC(=O)C(C)(C)C)sc2nc(-c3ccc(F)cc3)nn12	0	0	-91	?	0	-
